These results are taken from article PMC5700166.

Changes are numbered by the printed parent chain.

Holding throughout (test): protein-binding microarray (PBM); PBM: ~300 nM protein, 6 mM HEPES pH 7.8, 80 mM KCl, 0.5 mM EDTA, 0.5 mM EGTA, 6% glycerol, 35 ng/ul poly-dIdC, 1% milk, 1 h, room temperature; Ap Aiptasia and Nv Nematostella (sea anemones) / Co Capsaspora / Aq Amphimedon (sponge) / Dm Drosophila / Hu human; RHD is the Rel homology domain; high values mean tight binding
Common to all, as to conditions: dsDNA, one strand shown

Assay [1] has as its target T1, GST-Ap-NF-kB RHD (Exaiptasia pallida (Aiptasia), UniProt A0A913YAJ5 2-422).
T1 sequence: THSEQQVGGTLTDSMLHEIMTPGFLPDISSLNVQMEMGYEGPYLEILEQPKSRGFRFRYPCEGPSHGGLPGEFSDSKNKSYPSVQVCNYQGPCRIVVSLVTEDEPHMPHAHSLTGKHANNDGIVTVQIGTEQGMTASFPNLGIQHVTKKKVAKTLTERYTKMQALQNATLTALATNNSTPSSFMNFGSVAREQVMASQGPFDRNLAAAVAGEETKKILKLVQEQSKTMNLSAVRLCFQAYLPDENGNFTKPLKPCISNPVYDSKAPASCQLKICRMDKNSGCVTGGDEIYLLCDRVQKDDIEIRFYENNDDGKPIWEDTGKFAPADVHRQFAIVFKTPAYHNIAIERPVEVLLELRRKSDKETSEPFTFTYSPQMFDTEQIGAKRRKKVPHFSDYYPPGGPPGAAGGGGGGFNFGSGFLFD

Assay [2] concerns the target T2, GST-Nv-NF-kB (Ser allele) (Nematostella vectensis, UniProt A7UNT2 2-411).
T2 sequence: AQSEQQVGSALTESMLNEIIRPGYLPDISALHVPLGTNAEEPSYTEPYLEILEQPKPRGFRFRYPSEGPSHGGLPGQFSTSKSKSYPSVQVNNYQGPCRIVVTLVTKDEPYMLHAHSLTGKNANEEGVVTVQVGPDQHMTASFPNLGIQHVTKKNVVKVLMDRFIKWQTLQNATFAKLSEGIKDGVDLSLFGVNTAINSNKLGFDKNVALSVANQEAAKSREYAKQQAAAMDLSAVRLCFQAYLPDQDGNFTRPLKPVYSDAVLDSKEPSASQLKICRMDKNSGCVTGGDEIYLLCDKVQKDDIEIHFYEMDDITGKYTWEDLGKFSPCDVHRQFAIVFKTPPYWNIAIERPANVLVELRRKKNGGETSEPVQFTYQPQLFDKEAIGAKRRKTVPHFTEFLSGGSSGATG

The target of assay [3] is T3, GST-Co-NF-kB (Capsaspora owczarzaki, UniProt F1ARL5 200-546).
T3 sequence: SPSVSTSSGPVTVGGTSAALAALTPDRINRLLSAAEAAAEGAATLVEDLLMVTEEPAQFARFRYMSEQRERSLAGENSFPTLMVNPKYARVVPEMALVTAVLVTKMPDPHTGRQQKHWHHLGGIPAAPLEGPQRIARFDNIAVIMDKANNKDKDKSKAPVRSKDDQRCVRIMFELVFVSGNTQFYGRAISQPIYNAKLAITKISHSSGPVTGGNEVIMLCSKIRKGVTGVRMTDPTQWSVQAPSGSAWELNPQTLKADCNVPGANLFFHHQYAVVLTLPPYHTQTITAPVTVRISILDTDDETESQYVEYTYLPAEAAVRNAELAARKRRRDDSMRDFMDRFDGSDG

Assay [4] addresses T4, GST-Aq-NF-kB (Amphimedon queenslandica, UniProt A9Y5G7 2-389).
T4 sequence: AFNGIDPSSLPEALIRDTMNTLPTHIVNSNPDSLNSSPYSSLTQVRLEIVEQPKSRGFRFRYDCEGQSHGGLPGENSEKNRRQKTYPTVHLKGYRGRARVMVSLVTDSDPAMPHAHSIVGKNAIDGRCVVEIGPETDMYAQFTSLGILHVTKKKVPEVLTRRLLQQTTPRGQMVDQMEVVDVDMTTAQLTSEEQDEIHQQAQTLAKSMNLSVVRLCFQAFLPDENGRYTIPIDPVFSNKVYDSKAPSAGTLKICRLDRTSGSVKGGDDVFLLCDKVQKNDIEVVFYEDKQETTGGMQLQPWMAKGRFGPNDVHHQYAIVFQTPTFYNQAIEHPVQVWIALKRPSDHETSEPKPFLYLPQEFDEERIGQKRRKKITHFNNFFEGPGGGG

Assay [5] addresses GST-Hu-p50 (Homo sapiens, UniProt P19838 7-356).
Assay [6] addresses T5, GST-Nv-NF-kB (Cys allele) (Nematostella vectensis, UniProt E5G601 2-411).
T5 sequence: T2 sequence with R21Q, S66C, N207S, Q215E, A217V, K225E, E268A, E399D

Assay [7] concerns the target T6, GST-Dm-Relish (Drosophila melanogaster, UniProt Q94527 99-473).
T6 sequence: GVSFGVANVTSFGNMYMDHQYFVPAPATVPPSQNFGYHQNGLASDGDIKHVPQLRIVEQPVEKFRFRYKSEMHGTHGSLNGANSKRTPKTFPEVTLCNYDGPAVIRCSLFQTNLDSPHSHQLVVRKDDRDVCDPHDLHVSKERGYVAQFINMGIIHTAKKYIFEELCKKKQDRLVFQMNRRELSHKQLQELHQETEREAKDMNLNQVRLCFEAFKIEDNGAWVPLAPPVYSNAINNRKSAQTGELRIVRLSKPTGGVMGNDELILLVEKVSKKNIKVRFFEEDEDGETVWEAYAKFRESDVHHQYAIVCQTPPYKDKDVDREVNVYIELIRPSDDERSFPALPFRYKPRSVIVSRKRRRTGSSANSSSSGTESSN

GST-Hu-p50, sequence (P19838 7-356): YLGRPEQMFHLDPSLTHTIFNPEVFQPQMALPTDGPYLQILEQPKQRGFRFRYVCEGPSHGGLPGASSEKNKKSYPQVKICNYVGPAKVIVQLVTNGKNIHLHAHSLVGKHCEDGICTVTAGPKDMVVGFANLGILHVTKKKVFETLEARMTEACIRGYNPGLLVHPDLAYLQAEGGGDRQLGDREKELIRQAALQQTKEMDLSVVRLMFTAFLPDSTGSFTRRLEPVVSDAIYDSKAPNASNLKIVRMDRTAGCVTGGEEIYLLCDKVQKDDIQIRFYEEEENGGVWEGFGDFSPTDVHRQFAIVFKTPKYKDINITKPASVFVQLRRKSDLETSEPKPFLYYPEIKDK

Regarding “CCGATTAACATCAGGGGTAGAACTGATGTTAATCGGGTCTTGATTCGCTTGACGCTGCTG”, the binding signal in assay [1] was 1.85 z-score; in assay [2], 1.11 z-score; in assay [3], 5.07 z-score; in assay [4], 1.92 z-score; in assay [5] it was 1.99 z-score.

For “CCGATTAACATCAAAAATTACCATGATGTTAATCGGGTCTTGATTCGCTTGACGCTGCTG”, the binding signal in assay [6] turned out to be 1.73 z-score; in assay [2], 3.14 z-score; in assay [7], 3.14 z-score; in assay [4], 1.73 z-score; in assay [5] it was 2.52 z-score.

On to “CCGATTAACATCAGTGGGAAACATGATGTTAATCGGGTCTTGATTCGCTTGACGCTGCTG”, for which the binding signal turned out to be 1.93 z-score in assay [6]; 1.79 z-score in assay [2]; 3.12 z-score in assay [3]; 2.03 z-score in assay [4]; 1.25 z-score in assay [5].

Consider “CCGATTAACATCAGTTTGGGAAATGATGTTAATCGGGTCTTGATTCGCTTGACGCTGCTG”, for which the binding signal in assay [6] came to 2.49 z-score; in assay [2], 2.26 z-score; in assay [3], 2.36 z-score; in assay [4] it was 1.19 z-score; in assay [5], 1.46 z-score.

Consider “CCGATTAACATCAAGGAATTTTCTGATGTTAATCGGGTCTTGATTCGCTTGACGCTGCTG”, for which the binding signal in assay [6] was 1.08 z-score; in assay [7], 1.93 z-score; in assay [4], 2.26 z-score; in assay [5], 1.18 z-score.

As for “CCGATTAACATCAATTCCCAAAATGATGTTAATCGGGTCTTGATTCGCTTGACGCTGCTG”, the binding signal in assay [6] was found to be 2.17 z-score; in assay [2] it was 2.29 z-score; in assay [3] it was 1.45 z-score; in assay [7], 1.29 z-score; in assay [4], 1.31 z-score; in assay [5], 1.25 z-score.

On to “CCGATTAACATCAAAATTTGCCCTGATGTTAATCGGGTCTTGATTCGCTTGACGCTGCTG”, for which the binding signal in assay [2] came to 1.28 z-score; in assay [3], 1.18 z-score; in assay [4], 1.61 z-score; in assay [5] it was 1.54 z-score.

In the case of “CCGATTAACATCAGGTTATTCCATGATGTTAATCGGGTCTTGATTCGCTTGACGCTGCTG”, the binding signal in assay [2] came out at 2.28 z-score; in assay [7], 2.41 z-score; in assay [4] it was 1.85 z-score; in assay [5] it was 3.32 z-score.

For the sequence “CCGATTAACATCATAATGGGAAATGATGTTAATCGGGTCTTGATTCGCTTGACGCTGCTG”, the binding signal in assay [6] came out at 2.83 z-score; in assay [2], 2.35 z-score; in assay [3], 1.93 z-score; in assay [4], 1.68 z-score; in assay [5] it was 2.18 z-score.

For the sequence “CCGATTAACATCATTCCCGGAAATGATGTTAATCGGGTCTTGATTCGCTTGACGCTGCTG”, the binding signal in assay [6] is 3.35 z-score; in assay [2], 2.61 z-score; in assay [3] it was 2.37 z-score; in assay [7], 1.05 z-score; in assay [4], 2.67 z-score; in assay [5] it was 1.79 z-score.

With “CCGATTAACATCAGGTAAATACCTGATGTTAATCGGGTCTTGATTCGCTTGACGCTGCTG”, the binding signal in assay [6] is 2.06 z-score; in assay [2] it was 3.12 z-score; in assay [7] it was 4.77 z-score; in assay [4], 4.2 z-score; in assay [5], 2.11 z-score.

“CCGATTAACATCAGGAAATAACCTGATGTTAATCGGGTCTTGATTCGCTTGACGCTGCTG”: the binding signal in assay [6] turned out to be 3.04 z-score; in assay [2] it was 3.75 z-score; in assay [7], 3.31 z-score; in assay [4], 4.91 z-score; in assay [5], 5.04 z-score.

Turning to “CCGATTAACATCAAAATTTACCGTGATGTTAATCGGGTCTTGATTCGCTTGACGCTGCTG”, the binding signal in assay [6] came out at 1.63 z-score; in assay [2] it was 3.7 z-score; in assay [3], 1.05 z-score; in assay [7], 3.37 z-score; in assay [4], 2.12 z-score; in assay [5] it was 2.17 z-score.

In the case of “CCGATTAACATCAAAAAATTTCCTGATGTTAATCGGGTCTTGATTCGCTTGACGCTGCTG”, the binding signal in assay [2] was found to be 1.31 z-score; in assay [7], 2.34 z-score; in assay [4] it was 2.22 z-score; in assay [5] it was 2.27 z-score.

Turning to “CCGATTAACATCAAAATTTTTCCTGATGTTAATCGGGTCTTGATTCGCTTGACGCTGCTG”, the binding signal in assay [2] amounted to 1.42 z-score; in assay [3] it was 1.06 z-score; in assay [7] it was 2.86 z-score; in assay [4] it was 1.46 z-score; in assay [5] it was 1.87 z-score.

As for “CCGATTAACATCAAGGTTTTTCCTGATGTTAATCGGGTCTTGATTCGCTTGACGCTGCTG”, the binding signal in assay [2] stood at 1.62 z-score; in assay [7] it was 3.17 z-score; in assay [4], 2.97 z-score; in assay [5] it was 1.61 z-score.

Consider “CCGATTAACATCAAAATTTACCATGATGTTAATCGGGTCTTGATTCGCTTGACGCTGCTG”, for which the binding signal in assay [2] was found to be 2.56 z-score; in assay [7], 2.43 z-score; in assay [4], 1.07 z-score; in assay [5], 2.22 z-score.

On to “CCGATTAACATCAGAAAATACCATGATGTTAATCGGGTCTTGATTCGCTTGACGCTGCTG”, for which the binding signal in assay [6] worked out at 1.12 z-score; in assay [2], 1.7 z-score; in assay [7], 3.11 z-score; in assay [4] it was 1.58 z-score; in assay [5], 1.63 z-score.

As to “CCGATTAACATCAGTTTCCCAAATGATGTTAATCGGGTCTTGATTCGCTTGACGCTGCTG”, the binding signal in assay [6] stood at 2.56 z-score; in assay [2], 3.42 z-score; in assay [3], 2.19 z-score; in assay [7], 1.2 z-score; in assay [4], 1.17 z-score; in assay [5] it was 1.81 z-score.

As to “CCGATTAACATCACCACCACCCCTGATGTTAATCGGGTCTTGATTCGCTTGACGCTGCTG”, the binding signal in assay [1] is 1.55 z-score; in assay [3], 2.34 z-score; in assay [7], 1.39 z-score; in assay [4], 1.75 z-score; in assay [5] it was 2.36 z-score.

With “CCGATTAACATCACCGGAAATTCTGATGTTAATCGGGTCTTGATTCGCTTGACGCTGCTG”, the binding signal in assay [6] was 1.22 z-score; in assay [2] it was 1.39 z-score; in assay [7] it was 1.78 z-score; in assay [4] it was 2.51 z-score; in assay [5], 2.29 z-score.

For the sequence “CCGATTAACATCAGAAATTGCCCTGATGTTAATCGGGTCTTGATTCGCTTGACGCTGCTG”, the binding signal in assay [6] was 1.33 z-score; in assay [4], 2.44 z-score; in assay [5], 1.68 z-score.

For the sequence “CCGATTAACATCAGGATTTGCCCTGATGTTAATCGGGTCTTGATTCGCTTGACGCTGCTG”, the binding signal in assay [6] stood at 1.25 z-score; in assay [4], 3.5 z-score; in assay [5] it was 1.37 z-score.

For “CCGATTAACATCAGGGAGTACACTGATGTTAATCGGGTCTTGATTCGCTTGACGCTGCTG”, the binding signal amounted to 1.96 z-score in assay [1]; 1.03 z-score in assay [3]; 1.58 z-score in assay [7]; 1.84 z-score in assay [4]; 1.1 z-score in assay [5].

As for “CCGATTAACATCACCAAAATTCCTGATGTTAATCGGGTCTTGATTCGCTTGACGCTGCTG”, the binding signal worked out at 1.17 z-score in assay [2], 1.01 z-score in assay [7], 1.17 z-score in assay [4] and 1.51 z-score in assay [5].

“CCGATTAACATCAAAAACTTTCCTGATGTTAATCGGGTCTTGATTCGCTTGACGCTGCTG”: the binding signal in assay [2] was found to be 1.54 z-score; in assay [7] it was 2.34 z-score; in assay [4] it was 2.68 z-score; in assay [5] it was 1.25 z-score.

On to “CCGATTAACATCATTCCGGGAAATGATGTTAATCGGGTCTTGATTCGCTTGACGCTGCTG”, for which the binding signal was determined as 2.87 z-score in assay [6]; 3.44 z-score in assay [2]; 2.74 z-score in assay [3]; 1.95 z-score in assay [4]; 1.99 z-score in assay [5].
